# Rows were chosen to be rich in hits. Some 8.5% of all compounds tested hit in one or more screens of this group.
# FBPA coupling cs = counter-screen for Giardia aldolase inhibitors: coupling enzyme system | coupling enzyme system counterscreen, AmpLite Red fluorescence | activity change, negative = inhibition, % at 58.2 µM, hits read low | AID 2472 | 0.67% of 290,000 active; in the data active = activity change below about -30%
#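 Final compound at 57.5 uM, incubated 10 min at RT with coupling enzyme reagent (glyceraldehyde-3-phosphate), then 20 min with substrate and AmpLite Red detection. Fluorescence read at 525/598 nm; tests interference with the coupling assay, not aldolase inhibition.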
# RGS12 GoLoco inh = blocks human Gai1 binding to RGS12 GoLoco peptide, red readout; Potency, µM (top dose mostly 61.6 µM), for the others: at the highest dose activity, negative = inhibition, hits mostly inhibitors; Gai1:RGS12 GoLoco peptide FP, rhodamine, 10 min; 0.44% of 230,000 active; active = well fitted inhibition curve with a large enough effect, not every such curve was filed as active; inactive = no such curve, though single readings can be large or run the other way; note: potency is the fitted concentration of half-maximal effect; nearly all actives have a fitted effect of over 30% in size
# Target sequence (P63096 whole entry, looked up): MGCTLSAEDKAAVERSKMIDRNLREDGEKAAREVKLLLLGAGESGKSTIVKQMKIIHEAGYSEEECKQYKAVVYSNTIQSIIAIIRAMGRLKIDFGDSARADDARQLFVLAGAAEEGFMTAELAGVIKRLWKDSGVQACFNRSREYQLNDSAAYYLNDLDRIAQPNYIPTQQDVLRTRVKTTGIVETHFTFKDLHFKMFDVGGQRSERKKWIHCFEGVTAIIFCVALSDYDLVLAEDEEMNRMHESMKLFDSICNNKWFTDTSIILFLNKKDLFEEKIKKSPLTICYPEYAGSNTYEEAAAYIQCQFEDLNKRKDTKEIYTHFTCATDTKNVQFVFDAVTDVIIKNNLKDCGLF
# NPSR antag = blocks cAMP signaling of the human neuropeptide S receptor | Q6W5P4 | CHO-NPSR cells, cAMP TR-FRET, antagonist mode | Potency, µM (doses to about 38.3 µM), inactives show top-dose activity change, negative = inhibition, actives largely listed as inhibitors | 1% of 220,000 active | AID 1461; note: potency is the fitted concentration of half-maximal effect; nearly all actives have a fitted effect of over 50% in size
# ALDH1A1 block = blocks purified human ALDH1A1 activity | Purified ALDH1A1, NADH fluorescence, propionaldehyde substrate | Potency, µM (highest dose often 75.3 µM), for inactives: at the highest dose activity, negative = inhibition, actives largely listed as inhibitors | 7.3% of 220,000 active; active = well fitted inhibition curve with a large enough effect, not every such curve was filed as active; inconclusive = small, poorly fitted or top-dose-only effect, or another doubt; inactive = no such curve, though single readings can be large or run the other way;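 note: potency is the fitted concentration of half-maximal effect; plate controls were no enzyme wells and a reference inhibitor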
# Sfp inh = Sfp phosphopantetheinyl transferase inhibition; Biochemical Sfp PPTase activity, qHTS; Potency, µM, for inactives: largest response in the series, negative = inhibition, usual class: inhibitors; 3.5% of 310,000 active; AID 1490;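 note: the enzyme is Sfp with the accession as filed and its product quenches rhodamine fluorescence; potency is the fitted concentration of half-maximal effect; 0% = enzyme reaction without inhibitor and -100% = no enzyme wells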
#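 With Hepes-Na pH 7.6 buffer containing 10 mM MgCl2, Sfp (15 nM) modified BHQ-2-YbbR (12.5 uM) using rhodamine-CoA (5 uM). Two reads 30 minutes apart at 525/598 nm yielded each well's rate.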
# KDM4E inh = blocks human JMJD2E demethylase activity; B2RXH2; 1.6% of 230,000 active; Potency, µM (doses to about 57.1 µM), for the others: at the top dose activity change, negative = inhibition, actives largely listed as inhibitors; JMJD2E catalytic domain, FDH-coupled NADH fluorescence (FDH is formaldehyde dehydrogenase);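 note: potency is the fitted concentration of half-maximal effect; 0% = wells with enzyme and -100% = buffer wells without enzyme; nearly all actives have a fitted effect of over 50% in size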
# Target sequence (B2RXH2 1-337 limits assumed): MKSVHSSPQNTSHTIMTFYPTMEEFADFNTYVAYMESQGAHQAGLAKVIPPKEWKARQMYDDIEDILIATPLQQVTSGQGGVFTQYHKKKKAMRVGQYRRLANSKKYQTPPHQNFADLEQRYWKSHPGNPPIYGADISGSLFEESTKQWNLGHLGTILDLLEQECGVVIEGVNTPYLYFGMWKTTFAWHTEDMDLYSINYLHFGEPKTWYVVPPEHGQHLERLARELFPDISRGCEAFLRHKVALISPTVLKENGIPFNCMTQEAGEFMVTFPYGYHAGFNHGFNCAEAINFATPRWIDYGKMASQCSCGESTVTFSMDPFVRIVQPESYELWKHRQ
# * = called active by the depositor; ? = inconclusive; nt = not tested or not shown; [ ] = dose if it differs, or a comment. Unless noted, calls come from the whole dose curve; as a rule, active = well fitted curve in the direction sought with a large enough effect; inconclusive = small, poorly fitted or top-dose-only effect, or another doubt; inactive = no such curve, though single readings can be large; an effect the other way counts as inactive or inconclusive. Unless noted, % is set by controls: 0 for no effect and ±100 for the full control effect.
SMILES,FBPA coupling cs,RGS12 GoLoco inh,NPSR antag,ALDH1A1 block,Sfp inh,KDM4E inh
C/C(CCC1CC(C)OC1=O)=N/Nc1nc(-c2ccccc2)cs1 (stereo not drawn),1,-6%,2%,?,50µM*,-19%
N=C1c2ccccc2CN1c1ccc(N2CCOCC2)c(S(=O)(=O)Nc2ccc(Cl)cc2)c1,1,2%,?,1.8µM*,10µM*,-5%
COc1ccc(OC)c(N(C)S(=O)(=O)c2ccc3c(c2)N(C(C)=O)CCO3)c1,3,nt,nt,nt,14%,nt
Cc1c(CCOC(=O)CC23CC4CC(CC(C4)C2)C3)sc[n+]1Cc1ccccc1,nt,1%,-6%[46.1 µM],?,3%,5%
CC(c1ccco1)N(C(=O)c1ccc(Cl)c([N+](=O)[O-])c1)c1ccccn1 (stereo not drawn),1,nt,nt,nt,13%,nt
Cc1ccccc1NC(=O)CSc1nnnn1C,4,-6%,3%[46.1 µM],11%,11%,0%
O=C(CCn1nc(-c2ccccc2)ccc1=O)N1CCN(c2ccccc2)CC1,-1,nt,nt,nt,5%,nt
CN(CC(=O)Nc1ncn[nH]1)S(=O)(=O)c1ccc(Cl)cc1,1,nt,nt,nt,11%,nt
Cc1cc(C)nc(SCC(=O)NC2=NC(=O)C(C)S2)n1 (stereo not drawn),0,-13%,-4%[46.1 µM],22µM*,22µM*,3%
Cc1cc(C)cc(NC(=O)CSc2nnc(Cc3cccn3C)n2-c2ccc(F)cc2)c1,-7,3%,-18%[46.1 µM],?,0%,-8%
Brc1ccccc1Cn1c(-c2cscn2)nc2ccccc21,0,9%,?,-8%,-2%,-10%
CCN=C1S/C(=C\c2cn(C(C)=O)nc2-c2ccccc2)C(=O)N1CC,1,11%,-14%,?,-3%,10%
COc1ccc(C2=NS(=O)(=O)N(C)C(C(=O)N3CCCCC3C)=C2)cc1 (stereo not drawn),-3,nt,nt,nt,-7%,nt
O=C(NC(=S)Nc1ccc(S(=O)(=O)Nc2ccccc2)cc1)C1CC1,3,10%,-29%,22µM*,5%,-20%
COc1ccc(NCC(=O)n2c(C)c(C)c3ccccc32)cc1OC,-3,3%,-22%,7.1µM*,-27%,-4%
Cc1onc(-c2ccccc2)c1C(=O)NC(=S)NNC(=O)c1ccccc1O,-3,4%,-10%,0%,14%,18µM*
C#CCOc1c(Cl)cc(/C=C2/C(=O)ON=C2C)cc1OC,5,nt,nt,nt,56µM*,nt
COc1ccc(CSc2nnnn2-c2ccccc2)cc1,0,-2%,-18%[46.1 µM],11µM*,-3%,-10%
O=C(O)CCC(=O)NNc1nc2ccccc2nc1-c1ccccc1,2,-8%,-6%,5%,56µM*,?
CCc1cc(=O)oc2c3c(cc(OCC(=O)NCCCCCC(=O)O)c12)OC(C)(C)CC3,10,nt,nt,nt,12%,nt
Cc1cccc(-n2c(-c3csc(C(C)C)c3)n[nH]c2=S)c1,3,4%,-26%[46.1 µM],16µM*,1%,-24%
O=C(COC(=O)c1cc([N+](=O)[O-])ccc1NCCO)NCc1cccs1,2,-10%,-5%,?,15%,1%
CSc1ccc(C(=S)N2CCN(CCO)CC2)cc1,1,3%,-4%[46.1 µM],22µM*,8.9µM*,-1%
CCOC(=O)c1cc2c(=O)n3ccccc3nc2n(Cc2ccco2)c1=NC(=O)c1ccccc1OC,1,10%,-22%,?,35µM*,?
O=C(O)c1ccc(NC2CC(=O)N(Cc3ccccc3)C2=O)cc1 (stereo not drawn),0,1%,1%,?,5%,5%
SMILES,FBPA coupling cs,RGS12 GoLoco inh,NPSR antag,ALDH1A1 block,Sfp inh,KDM4E inh
Nc1nnc(SCC(=O)Nc2sc3c(c2C(=O)c2ccccc2)CCCC3)s1,-3,59%,-12%,13µM*,-17%,3%
O=C(CSc1nc2ccccc2[nH]1)N/N=C/C=C/c1ccccc1[N+](=O)[O-],1,-3%,11%,4.5µM*,0%,-6%
NC(=O)[C@@H]1[C@@H]2C(=O)N(c3ccc(F)cc3)C(=O)[C@@H]2[C@H]2C=Cc3ccccc3N21,-20,54%,-29%,nt,56µM*,?
COC(=O)/C(=C1/OC(=O)C(c2ccccc2)=C1O)c1ccccc1,14,4%,nt,0%,-8%,-1%
COc1ccc2[nH]c(S(=O)Cc3ncc(C)c(OC)c3C)nc2c1 (stereo not drawn),2,nt,nt,nt,-24%,nt
Cc1cc(Cl)ccc1N(CC(=O)NCCSCc1ccco1)S(C)(=O)=O,0,8%,13%,13µM*,?,-25%
COc1cc(C(=O)O)nc2ccc([N+](=O)[O-])cc12,-18,8%,-4%,?,10µM*,-18%
COc1ccc(Br)c(OC)c1C(=O)NC(=O)Nc1nc(C)cc(C)n1,-31*,-5%,15%,-3%,18%,5%
C[C@@H]1C[C@](C)(C(=O)c2ccco2)C=C1c1ccco1,0,-1%,nt,14µM*,-5%,-9%
O=C(Nc1ccccc1N1CCCC1)c1ccc(Br)o1,1,15%,-24%[46.1 µM],?,-1%,-6%
CSc1nnc2c3cc(F)ccc3n(Cc3ccccc3)c2n1,3,-4%,3%[46.1 µM],?,-4%,0%
CCCCOc1ccc(-c2cn3ccccc3n2)cc1[N+](=O)[O-],-1,10%,-23%,10µM*,?,-7%
N=c1sccn1CC(=O)Nc1ccc([N+](=O)[O-])cc1Cl,2,5%,5%,nt,-6%,-11%
CCc1ccc(NC2CC(=O)N(c3ccc(OC)cc3OC)C2=O)cc1 (stereo not drawn),1,-1%,-23%[46.1 µM],-16%,22%,2%
C/C(=N\NC(=O)C1CCCC1)c1ccc(Cl)cc1Cl,nt,nt,nt,nt,14%,nt
CCOC(=O)c1c(-c2ccc(C)o2)csc1NC(=O)CN1CCOCC1,-1,-21%,-13%[46.1 µM],-13%,45µM*,2%
COc1cc(/C=C(\NC(C)=O)C(=O)Nc2ccc(NC(C)=O)cc2)ccc1OC(C)=O,1,0%,4%,0.25µM*,13%,11%
COc1ccccc1N1CCN(/N=C/c2ccc(O)c(O)c2)CC1,-6,-22%,-14%,?,22µM*,28µM*
COc1ccccc1-c1nn2c(-c3ccco3)nnc2s1,2,9%,?,?,?,-9%
O=C(OCCN1CCN(C2=NS(=O)(=O)c3ccccc32)CC1)c1ccccc1F,0,nt,nt,nt,7%,nt
CCOC(=O)c1c(NC(=O)Cn2nc(C(=O)O)c3ccccc3c2=O)sc(CC)c1C,3,0%,-16%,2%,-7%,-11%
Cc1ccc2c(C(=O)CN3CCN(C4CCCCC4)CC3)c(C)[nH]c2c1,0,9%,12%[46.1 µM],13µM*,-3%,-9%
CCCN(CCC)S(=O)(=O)c1ccc2c(c1)CCCN2C(C)=O,4,-6%,16%[46.1 µM],5µM*,-7%,3%

# High-throughput results: PubChem, National Center for Advancing Translational Sciences (NCATS)
